# Data: PubChem BioAssay AID2284369 (EPA ToxCast)
# Results filed as inconclusive are left out. Activity calls are given as the source filed them. How the source made its calls: active means hit-call score of the fitted dose curve at least 0.9, where 1 is the maximum; inconclusive means response in the unintended direction; inactive means score below 0.9.
# Tested on: frog Estrogen Receptor (ER1), gene 398734
# Test: ATG_frER1_EcoTox2: Attagene TRANS-FACTORIAL EcoTox-2 HepG2 Assay for frog Estrogen Receptor (ER1)
# Description: ATG_EcoTox2 is a cell-based, multiplexed assay created by modifying the existing Attagene TRANS-FACTORIAL system to include a panel of nuclear receptors from some or all the following species: human (Homo sapiens), african clawed frog (Xenopus laevis), rainbow trout (Oncorhynchus mykiss), japanese medaka (Oryzias latipes), and zebrafish (Danio rerio). The ECOTOX2-FACTORIAL format uses HepG2, a human liver cell line, with measurements taken at 24 hours after chemical dosing in a 24-well plate. ATG_frER1_EcoTox2 is one of 29 assay components calculated in the ATG_EcoTox2 assay. It is designed to make measurements of mRNA induction, a form of inducible reporter, as detected with fluorescence intensity signals by Reverse transcription polymerase chain reaction (RT-PCR) and Capillary electrophoresis technology.The assay endpoint ATG_frER1_EcoTox2 was analyzed in the positive analysis fitting direction relative to DMSO as the negative control and baseline of activity. Using a type of inducible reporter, measures of mRNA for gain-of-signal activity can be used to understand the reporter gene at the transcription factor-level as they relate to the gene ER. Furthermore, this assay endpoint can be referred to as a primary readout, because this assay has produced multiple assay endpoints where this one serves a reporter gene function. To generalize the intended target to other relatable targets, this assay endpoint is annotated to the nuclear receptor intended target family, where the subfamily is steroidal.
# Human liver HepG2 cells are transiently transfected with multiple reporter transcription units (MRTUs) in 6-well plates using FuGene 6 reagent (Roche; 3 ml FuGene/1 mg DNA). The MRTU constructs are regulated by a cis-regulating element (promoter). Each RTU expresses a GAL4-UAS that regulates the transcription of a nearby target reporter gene sequence. A major difference between the CIS and TRANS system is that in CIS activities of endogenous TFs are measured, whereas the TRANS assay evaluates changes in activities of exogenous, chimeric NR-Gal4 proteins. […] At the end of 24 hour incubation, total RNA was isolated using TriZol reagent (Invitrogen). The isolated RNA is then reverse-transcribed using oligo(dT) primer and Mo-MLV reverse transcriptase (Invitrogen) with DNAse I (Ambion) treatment for 30 min. The one-tenth of the produced cDNA was amplified by PCR using Taq DNA polymerase (Invitrogen) and two reporter sequence-specific primers. […] The fragments were purified using Qiaquick PCR columns (Qiagen), analyzed on an ABI 3130xL genetic analyzer (Applied Biosystems) with peak positions identified by using a set of X-rhodamine (ROX)-labeled MapMarker1000 molecular weight standards (BioVentures). […]
Compound,outcome,AC50
O=S(=O)(O)C(F)(F)C(F)(F)C(F)(F)C(F)(F)C(F)(F)C(F)(F)F,inactive,–
O=P(Oc1ccccc1)(Oc1ccccc1)Oc1ccccc1,inactive,–
O=C(O)C(F)(F)C(F)(F)C(F)(F)C(F)(F)C(F)(F)C(F)(F)C(F)(F)F,–,75 µM (active)
CCCCOCN(C(=O)CCl)c1c(CC)cccc1CC,inactive,–
